# From PubChem
# CYP2C19 act: human CYP2C19 activators, primary screen, biochemical, luminescence. recombinant CYP2C19, luciferin-H EGE luminescence; stronger effect = higher value; 0 = fully inhibited enzyme, 1 = untreated enzyme. Cytochrome P450 2C19 (Homo sapiens), P33261. activation factor at 5 µM. 96,000 tested, under 10 active;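 active = activation factor of at least 2 at 5 µM in the primary screen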;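 also: 0 = wells with 2.5 mM tranylcypromine and 1 = vehicle-only wells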
# Target sequence (P33261 whole entry, looked up): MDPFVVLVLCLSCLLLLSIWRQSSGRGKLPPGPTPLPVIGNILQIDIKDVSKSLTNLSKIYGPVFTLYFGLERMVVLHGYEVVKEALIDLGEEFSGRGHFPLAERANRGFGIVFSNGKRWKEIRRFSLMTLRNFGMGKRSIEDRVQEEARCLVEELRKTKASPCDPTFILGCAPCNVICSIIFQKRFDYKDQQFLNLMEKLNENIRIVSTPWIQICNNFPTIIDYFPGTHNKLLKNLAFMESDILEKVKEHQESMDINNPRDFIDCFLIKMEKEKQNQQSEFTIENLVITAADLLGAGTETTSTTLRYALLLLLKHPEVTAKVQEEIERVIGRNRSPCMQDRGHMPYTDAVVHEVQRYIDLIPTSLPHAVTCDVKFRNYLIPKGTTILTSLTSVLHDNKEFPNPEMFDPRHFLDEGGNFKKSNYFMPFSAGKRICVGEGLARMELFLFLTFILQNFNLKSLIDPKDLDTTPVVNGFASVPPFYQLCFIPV
# CYP2C19 inh: blockers of cytochrome P450 2C19 activity – biochemical, luminescence, ADME assay, primary screen. actives 21% (n = 96,000). CYP2C19 Supersomes, luciferin-H EGE luminescence, 30 min. AID 778, 2007. inhibition, % at 5 µM. P33261;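 active = CYP2C19 inhibition above a set limit at 5 µM in the primary screen, cut at about 50% in these data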;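 also: plate controls were negative control wells for no effect and 2.5 mM tranylcypromine positive control for full effect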
# CYP2C9 inhib: blockers of cytochrome P450 2C9 activity – biochemical, luminescence, ADME assay, primary screen; CYP2C9 Supersomes, luciferin-H conversion; inhibition, % at 5 µM; actives 20% (n = 96,000); AID 777, 2007;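 active = blocking of liver enzyme CYP2C9 beyond about 50% at 5 µM, limit read from the data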
# Measles CPE: compounds protecting cells from measles virus cytopathic effect, primary screen, measles RdRp inhibitor project, single point, MLSMR library, absorbance | protection (pct of control), % at 4 µM | Measles virus-infected cells, CPE protection | actives 1.5% (n = 140,000) | AID 841, 2007; in the data active = protection mostly above about 24%, no sharp cut-off; inactive = mostly below about 26%
# CYP2C9 activ: human CYP2C9 activators, primary screen, biochemical, luminescence; recombinant CYP2C9, luciferin-H conversion; stronger effect = higher value; factor 1 = untreated enzyme, 0 = blocked; Cytochrome P450 2C9 (Homo sapiens), P11712; AID 1024, 2008; activation factor at 5 µM; actives 1.4% (n = 96,000);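 active = activation factor of 2 or more for CYP2C9 at a 5 µM dose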;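 also: 0 = sulfaphenazole-blocked wells and 1 = vehicle-only wells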
# Starred values were filed as active, the others as inactive; . = no result shown. An excerpt weighted towards active compounds, which were near 22% of everything screened.
SMILES,CYP2C19 act,CYP2C19 inh,CYP2C9 inhib,Measles CPE,CYP2C9 activ
C=CCn1c(SCC(=O)C(C)(C)C)nnc1-c1cccs1,0.2,76*,19,2,0.8
O=C(CSc1ccc2ccccc2c1)Nn1cnnc1,0.1,88*,90*,14,0.1
Cn1c(SCc2nc(-c3ccc(Cl)cc3)no2)nnc1-c1ccccc1,0.6,37,-22,14,1.2
Cc1ccc(C(=O)CCC(=O)Nc2cccnc2)cc1C,0.9,14,6,1,0.9
O=C(NCC(c1cccs1)N1CCOCC1)c1ccc(Cl)s1 (stereo unspecified),0.3,72*,54*,5,0.5
CCc1nnc(NC(=O)CSc2nnc(-c3ccoc3C)n2-c2cccc(C)c2)s1,0.6,37,54*,17,0.5
O=C(CSc1nc(-c2ccco2)cc(C(F)(F)F)n1)Nc1ccc2c(c1)CCC2,0.9,12,36,8,0.6
COc1ccccc1Nc1nc(C2(C)CCC(=O)O2)cs1 (stereo unspecified),0.2,81*,39,19,0.6
Cc1ccc(C(CCN(Cc2ccccc2)C(=O)c2ccco2)c2ccco2)cc1 (stereo unspecified),.,.,.,7,.
COc1cccc(NC(=O)NC2CCN(Cc3nnnn3Cc3ccc(F)cc3)CC2)c1,0.9,12,42,9,0.6
Cc1ccccc1OCC(=O)N/N=C/c1ccc(Sc2nc3ccccc3s2)o1,0.3,74*,83*,7,0.2
COc1ccc(C(=O)N(Cc2nc(-c3ccc(C)cc3)no2)C2CCCCC2)cc1OC,0.2,82*,81*,6,0.2
COc1ccccc1C(N)=S,.,.,.,1,.
CN(C)CCCNC(=O)CC(c1ccc(F)cc1)c1ccco1 (stereo unspecified),1.1,-11,-12,3,1.1
CC(=O)c1cccc(NC(=O)Nc2ccc(C(=O)N3CCOCC3)cc2)c1,.,.,.,3,.
CCS(=O)(=O)N1CCC(C(=O)NCc2cc(OC)ccc2OC)CC1,0.9,13,-78,10,1.8
CN1CCN(CC(=O)NC2CCCCC2)CC1,1,3,8,24,0.9
O=C1CSC(c2cn(-c3ccccc3)nc2-c2cccs2)N1CC1CCCO1 (stereo unspecified),0.3,73*,80*,24,0.2
CCN1c2ccccc2-c2nc3ccccc3n2C1c1cccnc1 (stereo unspecified),0.8,15,71*,13,0.3
COc1ccc(C(=O)Nc2nc3nc(-c4ccccc4)cc(=O)n3[nH]2)cc1,1,5,33,7,0.7
COc1ccc(C(=O)c2ccc(N3CCOCC3)cc2)c(OC)c1,0.7,34,37,1,0.6
Brc1ccccc1C1=Nn2c(nnc2-c2ccccc2)SC1,0.1,90*,62*,7,0.4
CC1CCN(C(=O)c2ccc3c(c2NCCO)C(=O)c2ccccc2C3=O)CC1,0.2,81*,24,9,0.8
Cc1c(C#N)c2ccccc2n1CC(=O)NCCc1c[nH]c2ccccc12,0.6,41,42,11,0.6
COc1ccc(Cl)cc1NC(=O)c1cccnc1,1.1,-6,-157,9,2.6*
SMILES,CYP2C19 act,CYP2C19 inh,CYP2C9 inhib,Measles CPE,CYP2C9 activ
CCN(CCCNC(=O)COc1cc(=O)n(C)c2ccccc12)c1cccc(C)c1,0.7,27,11,6,0.9
CCOC(=O)c1[nH]c(C)c(/C(O)=C2\C(=O)C(=O)N(CCN(C)C)C2c2ccc(C)o2)c1C (stereo unspecified),1,4,6,5,0.9
Cc1ccc(C(=O)Nc2nc(C(C)(C)C)cs2)s1,0.8,20,47,4,0.5
CCCCNC(=O)C(C#N)c1nc2ccccc2nc1N1CCCC1 (stereo unspecified),0.9,8,4,5,1
O=C1c2ccccc2C(=O)N1CCc1csc(-c2ccccc2)n1,0,100*,-36,39*,1.4
Cc1ccc2cc(C(c3nnnn3C3CCCC3)N(Cc3ccco3)Cc3cccs3)c(=O)[nH]c2c1 (stereo unspecified),0.5,49,42,4,0.6
Cc1nn(-c2ccccc2)c2sc(C(=O)NC3CC3)cc12,1,-3,51*,12,0.5
CCC(=O)N1CCN(c2cc(C)ccc2C)CC1,0.5,52*,7,4,0.9
CC1CCCC(NC(=O)CC2Nc3ccccc3NC2=O)C1C (stereo unspecified),0.8,20,-38,9,1.4
CC(NC(=O)CSCc1ccccc1Br)c1ccccc1 (stereo unspecified),.,.,.,22,.
CCc1ccccc1NC(=O)C1CC(c2ccc(F)cc2)=NO1 (stereo unspecified),0.2,83*,-40,19,1.4
O=C(CN1CCOCC1)OCCCc1ccccc1,0.3,66*,-14,1,1.1
CCOC(=O)C1=c2/c(=C/c3ccccc3OC)c(N)c(C#N)n2C(=O)C(c2ccccc2OC)S1 (stereo unspecified),1,5,4,4,1
Cc1ccc(C)c(Oc2coc3cc(OCC(=O)Nc4ccccc4C(C)C)ccc3c2=O)c1,.,.,.,5,.
CCOC(=O)c1cc(-c2ccc(/C=C3/C(=O)NC(=O)C(C#N)=C3C)o2)ccc1Cl,0.8,19,71*,23,0.3
CCN(CC)c1ccc(C2C(C(=O)OCCOC)=C(C)NC3=C2C(=O)CCC3)cc1 (stereo unspecified),0.6,45,37,14,0.6
COc1ccc(C(=O)c2coc3ccc(O)c(CN4CCCCC4)c23)cc1,0.6,40,19,7,0.8
COc1ccccc1OCc1ccc(C(=O)NN)cc1,0.4,62*,46,11,0.5
Cc1ccc(S(=O)(=O)c2c(N)n(CCC(C)C)c3nc4ccccc4nc23)cc1,0.6,43,48,6,0.5
COCCCNC(=S)NC1CCCCC1,.,.,.,14,.
CCOc1ccc(NC(=O)Cn2nc(-c3ccccc3Cl)n(CC)c2=S)cc1,0.4,62*,68*,33,0.3
O=C(C1CCCCC1)N1CCCc2ccccc21,0.3,67*,45,1,0.6
CCOC(=O)CSc1nnc(CNc2ccc(Cl)cc2)n1-c1ccccc1,0.5,49,38,29,0.6
COc1ccc(Cl)cc1NC(=O)CSc1nnc(COc2ccccc2)n1C,0.5,55*,-76,1,1.8
CCn1ncc(Br)c1C(=O)Nc1ccc(Cl)cn1,1,-3,-2,9,1
Cc1ccccc1N(Cc1ccccc1F)S(C)(=O)=O,0.1,95*,70*,6,0.3
